KB-V1 cytotox – KB-V1 MDR subline cytotoxicity | KB-V1 MDR cells viability, CellTiter-Glo, 72 h | Potency, µM (highest dose often 46.1 µM), actives largely listed as cytotoxic | actives 3.4% (n = 400,000); further: on the % scale 0 is the no-effect control and ±100 the full control effect; nearly all actives have a fitted effect of over 60% in size
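In this primary screen, KB-V1 cells overexpressing P-gp are incubated with library compounds (lowest to highest concentration) for 72 h at 37 degrees C before a luminescent ATP viability read.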
MCF10A rerep – induces DNA re-replication in MCF 10a normal breast cells | Potency, µM (titrated, usually from 46.1 µM), inactives show top-dose activity, positive = re-replication, usual class: activators | actives 2.9% (n = 350,000) | MCF 10A DNA re-replication, Hoechst nuclear intensity, 48 h; further: % of control where 0% means no effect; nearly all actives have a fitted effect of over 50% in size
ELG1 DNA repair – blocks ELG1-dependent DNA repair in HEK293T cells. HEK293T ELG1-luciferase reporter, luminescence, 16 h; DNA damage induced by 5-fluorouridine. Potency, µM (highest dose often 46.1 µM), inactives show at the top dose activity change, negative = inhibition, actives largely listed as inhibitors. actives 2.3% (n = 330,000); further: on the % scale 0 is the no-effect control and ±100 the full control effect; nearly all actives have a fitted effect of over 55% in size
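Step one: seed 2,000 cells per well. Step two: pin-transfer compound or DMSO alongside 5-fluorouridine. Step three: incubate 16 hr, 37 °C, 5% CO2. Step four: add ONE-Glo, wait 30 min, read luminescence.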
SW480 rereplic – DNA re-replication induction in SW480 cells | SW480 DNA re-replication, Hoechst DNA content imaging, 48 h | Potency, µM (doses to about 46.1 µM), for inactives: at the top dose re-replication activation, actives largely listed as activators | actives 1.8% (n = 340,000); further: % of control where 0% means no effect; nearly all actives have a fitted effect of over 55% in size
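DNA re-replication was detected as more nuclei of elevated Hoechst intensity after 48 hr exposure to compound (23 nL pinned per well of 250 cells).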
KB-3-1 tox – kills parental KB-3-1 adenocarcinoma cells; Potency, µM (series often up to 46.1 µM), usual class: cytotoxic; KB-3-1 viability, CellTiter-Glo ATP luminescence, 72 h; actives 1.4% (n = 400,000); further: on the % scale 0 is the no-effect control and ±100 the full control effect; nearly all actives have a fitted effect of over 60% in size
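Cytotoxicity measured as CellTiter-Glo luminescence after 72 h at 37 C. Compound titrations were pinned onto drug-naive KB-3-1 parental adenocarcinoma cells grown in DMEM with 10% FBS, and normalized data fitted to concentration-response curves.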
The depositor's hits bear a star; i = inactive; ? = inconclusive; · = no result given. The list is not random: actives were taken first. Their share in the collection is about 8.2%. The call rests on the fitted dose curve; in most records, active means well fitted curve in the direction sought with a large enough effect; inconclusive means small, poorly fitted or top-dose-only effect, or another doubt; inactive means no such curve, though single readings can be large; an effect the other way counts as inactive or inconclusive. Potency means the concentration at half of the fitted maximal effect.

SMILES	KB-V1 cytotox	MCF10A rerep	ELG1 DNA repair	SW480 rereplic	KB-3-1 tox
O=C1N/C(=N\N=C\c2ccccn2)SC1Cc1cccc(SC(F)F)c1 (centres undefined)	3.66µM*	?	-21.8%	?	?
Cc1ccc(N(Cc2cc3ccccc3[nH]c2=O)C(=O)c2cccs2)cc1C	?	-3.6%	23.1µM*	?	i
N#C/C(=C\c1ccc(-c2cccc([N+](=O)[O-])c2)o1)c1nnc(N2CCOCC2)n1-c1ccccc1	·	·	5.8µM*	·	·
O=C(c1ccccc1)c1ccc(N2CCOCC2)c(NC(=O)c2ccco2)c1	?	?	16.4µM*	-0.4%	?
N#CCCn1cc(C=C(C#N)C#N)c(-c2ccc(Cl)cc2)n1	i	3.66µM*	8.8%	?	i
Cc1nc2ccc(S(=O)(=O)CCC(=O)Nc3ccc(F)cc3C)cc2s1	i	·	·	·	i
CSCCC(C(=O)NC(C)(C)C)n1c(-c2ccc(C)cc2)nc2ccccc21 (centres undefined)	?	·	·	·	i
COc1ccc(N2CCN(C(=O)CC34CC5CC(CC(C5)C3)C4)CC2)c([N+](=O)[O-])c1	18.4µM*	?	?	4.0%	?
Nc1nc2ccccc2cc1C(=O)NCCCCc1ccccc1	2.59µM*	·	·	·	i
Cc1c(CN2CCC(CO)(Cc3cccc(C(F)(F)F)c3)CC2)c2ccccc2n1C	?	?	-4.8%	?	?
CN(C)S(=O)(=O)N1CCC(Oc2cccc(C(=O)NCCC3=CCCCC3)c2)CC1	?	2.7%	13µM*	3.5%	?
COc1ccc2nc3ccccc3[n+]([O-])c2c1	i	0.4%	·	0.5%	i
O=C(NNC(=O)c1ccc(S(=O)(=O)N2CCCC2)cc1)c1ccc(Br)cc1	i	2.0%	5.2%	-1.1%	i
COc1cccc(CN(C)C(=O)C23CC4CC(CC(NC(C)=O)(C4)C2)C3)c1OC	i	3.3%	6.5%	2.7%	i
Cc1ccc(-c2nc3ccccc3o2)cc1NC(=S)NC(=O)c1cccs1	i	?	?	-4.6%	i
Cc1cccc(-n2c(-c3csc(C(C)C)c3)n[nH]c2=S)c1	18.4µM*	0.9%	1.3%	-6.2%	i
COc1ccccc1N(C1=NCCCS1)S(=O)(=O)c1ccc(C(C)(C)C)cc1	23.1µM*	1.4%	0.4%	13.4%	?
CCc1nc(SCC(=O)Nc2ccccc2C)n[nH]1	i	-1.8%	11.4%	?	i
COc1cc2c(cc1OC)CN(C(=O)CN1CCN(S(=O)(=O)c3ccccc3Br)CC1)CC2	i	-3.4%	?	0.7%	i
Cc1ccc2[nH]c(=O)c(CN(C(=O)c3cccs3)c3ccccc3)cc2c1	3.26µM*	14.7%	?	-0.2%	?
CCOC(=O)C1=C(C)OC(=Cc2ccccc2)C1=O	i	·	·	·	i
CCc1ccccc1Nc1nn2c(=O)c3ccc(C(=O)NCCC4=CCCCC4)cc3nc2s1	i	·	·	·	i
COc1ccc2c(-c3cc4ccc(OCc5ccc(F)cc5)cc4oc3=O)cc(=O)oc2c1	8.2µM*	1.84µM*	4.4%	-7.4%	7.31µM*
Cc1nnc(SCC(=O)c2c(N)n(C3CC3)c(=O)[nH]c2=O)n1-c1ccccc1	?	-5.7%	3.4%	-32.8%	?
O=C(CNc1cccc(C(F)(F)F)c1)N/N=C/c1cccc(Br)c1	i	20.6µM*	2.1%	-0.4%	i
O=C(/C=C/c1ccco1)Nc1nc(-c2ccccn2)cs1	i	136.7%	?	?	i
CCCCN(C=O)c1c(CC)nc2ccc(C(=O)NCCCn3ccnc3)cn12	i	·	·	·	i
COc1cc(-c2n[nH]c(=S)n2-c2cc(C(F)(F)F)ccc2Cl)cc(OC)c1OC	13µM*	-50.5%	?	-94.9%	i
Clc1ccc(/C=C/c2ccc3ccccc3n2)cc1Cl	i	·	·	·	?
